Source: the supplement of paper PMC4466140

How the values were obtained:
Assay in all cases: SPOT peptide array binding signal intensity (averaged, normalized) (arbitrary units (background-subtracted, floor 0; scale differs between SH3 domains)); higher = stronger binding of the SH3 domain to the peptide
AgAbp1 = biological target: AgAbp1
How it was run: (§1)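 Detection of bound protein relied on anti-GST antibody, an HRP anti-mouse secondary and luminol, with imaging and quantification in Genespotter. The bound protein was GST-fused SH3 domains from four yeast species, incubated at 10 μg/ml overnight at 4°C in TBS-based blocking buffer on cellulose membranes carrying synthetic 15-mer peptides with cysteines replaced by serines. Binding signal is normalized, background-subtracted spot intensity averaged over replicates, in arbitrary units that differ between domains.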

AgBbc1 = biological target: AgBbc1
How it was run: as §1

AgBem1-D1 = biological target: AgBem1-D1
How it was run: as §1

AgBzz1-D1 = biological target: AgBzz1-D1
How it was run: as §1

AgBzz1-D2 = biological target: AgBzz1-D2
How it was run: as §1

AgCyk3 = biological target: AgCyk3
How it was run: as §1

AgFus1 = biological target: AgFus1
How it was run: as §1

AgHof1 = biological target: AgHof1
How it was run: as §1

AgHse1 = biological target: AgHse1
How it was run: as §1

AgLsb1 = biological target: AgLsb1
How it was run: as §1

AgLsb4 = biological target: AgLsb4
How it was run: as §1

AgMyo5 = biological target: AgMyo5
How it was run: as §1

AgNbp2 = biological target: AgNbp2
How it was run: as §1

AgRvs167 = biological target: AgRvs167
How it was run: as §1

AgSho1 = biological target: AgSho1
How it was run: as §1

AgSla1-D1-D2 = biological target: AgSla1-D1-D2
How it was run: as §1

AgSla1-D3 = biological target: AgSla1-D3
How it was run: as §1

CaAbp1-D1 = biological target: CaAbp1-D1
How it was run: as §1

CaAbp1-D2 = biological target: CaAbp1-D2
How it was run: as §1

CaBbc1 = biological target: CaBbc1
How it was run: as §1

CaBem1-D1 = biological target: CaBem1-D1
How it was run: as §1

CaBzz1-D1 = biological target: CaBzz1-D1
How it was run: as §1

CaBzz1-D2 = biological target: CaBzz1-D2
How it was run: as §1

CaCyk3 = biological target: CaCyk3
How it was run: as §1

CaFus1 = biological target: CaFus1
How it was run: as §1

CaHof1 = biological target: CaHof1
How it was run: as §1

CaHse1 = biological target: CaHse1
How it was run: as §1

CaLsb1 = biological target: CaLsb1
How it was run: as §1

CaLsb4 = biological target: CaLsb4
How it was run: as §1

CaMyo5 = biological target: CaMyo5
How it was run: as §1

CaNbp2 = biological target: CaNbp2
How it was run: as §1

CaRvs167 = biological target: CaRvs167
How it was run: as §1

CaRvs167-3 = biological target: CaRvs167-3
How it was run: as §1

CaSho1 = biological target: CaSho1
How it was run: as §1

CaSla1-D1-D2 = biological target: CaSla1-D1-D2
How it was run: as §1

CaSla1-D3 = biological target: CaSla1-D3
How it was run: as §1

ScAbp1 = biological target: ScAbp1
How it was run: as §1

ScBbc1 = biological target: ScBbc1
How it was run: as §1

ScBem1-D1 = biological target: ScBem1-D1
How it was run: as §1

ScBzz1-D1 = biological target: ScBzz1-D1
How it was run: as §1

ScBzz1-D2 = biological target: ScBzz1-D2
How it was run: as §1

ScCyk3 = biological target: ScCyk3
How it was run: as §1

ScFus1 = biological target: ScFus1
How it was run: as §1

ScHof1 = biological target: ScHof1
How it was run: as §1

ScHse1 = biological target: ScHse1
How it was run: as §1

ScLsb1 = biological target: ScLsb1
How it was run: as §1

ScLsb2 = biological target: ScLsb2
How it was run: as §1

ScLsb3 = biological target: ScLsb3
How it was run: as §1

ScLsb4 = biological target: ScLsb4
How it was run: as §1

ScMyo3 = biological target: ScMyo3
How it was run: as §1

ScMyo5 = biological target: ScMyo5
How it was run: as §1

ScNbp2 = biological target: ScNbp2
How it was run: as §1

ScPex13 = biological target: ScPex13
How it was run: as §1

ScRvs167 = biological target: ScRvs167
How it was run: as §1

ScSho1 = biological target: ScSho1
How it was run: as §1

ScSla1-D1-D2 = biological target: ScSla1-D1-D2
How it was run: as §1

ScSla1-D3 = biological target: ScSla1-D3
How it was run: as §1

SpAbp1-D1 = biological target: SpAbp1-D1
How it was run: as §1

SpBbc1 = biological target: SpBbc1
How it was run: as §1

SpBzz1-D1 = biological target: SpBzz1-D1
How it was run: as §1

SpBzz1-D2 = biological target: SpBzz1-D2
How it was run: as §1

SpCyk3 = biological target: SpCyk3
How it was run: as §1

SpHof1 = biological target: SpHof1
How it was run: as §1

SpHof1-2 = biological target: SpHof1-2
How it was run: as §1

SpHof1-3 = biological target: SpHof1-3
How it was run: as §1

SpHse1 = biological target: SpHse1
How it was run: as §1

SpLsb1 = biological target: SpLsb1
How it was run: as §1

SpLsb4 = biological target: SpLsb4
How it was run: as §1

SpMyo1 = biological target: SpMyo1
How it was run: as §1

SpNbp2 = biological target: SpNbp2
How it was run: as §1

SpPex13 = biological target: SpPex13
How it was run: as §1

SpRvs167 = biological target: SpRvs167
How it was run: as §1

SpSla1-D1-D2 = biological target: SpSla1-D1-D2
How it was run: as §1

SpSla1-D3 = biological target: SpSla1-D3
How it was run: as §1

Measured: SPOT peptide array binding signal intensity

B1: unnamed (peptide)
chain: DLFKPLPEPPTELGR
27: AgHse1
5: AgLsb4
7: CaFus1
22: AgBzz1-D1
2.5: AgAbp1
6.67: CaRvs167
1460: SpHof1
1970: SpHof1-2
1.5: SpCyk3
0.75: SpHse1
734: SpHof1-3
5.67: SpRvs167
0.333: AgRvs167
5560: ScSho1
3: ScSla1-D3 | SpPex13
1410: AgSho1
2540: CaSho1
10: ScLsb4
16: CaHse1
1030: ScPex13
1: AgCyk3 | AgFus1 | CaHof1 | ScBzz1-D1 | ScHof1
≤ 0: all other assays above
